{"source": "paper PMC7826789", "about": "(International Journal of Molecular Sciences, 2021);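 further: KINOMEscan scanMAX binding as percent activity remaining versus control; lower means stronger binding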", "key": {"PIP5K2B": {"system": "T1, PIP5K2B", "T1 construct": "gene PIP4K2B", "details": "Compound Concentration (nM):1000"}, "PIP5K2C": {"system": "T2, PIP5K2C", "T2 construct": "gene PIP4K2C", "details": "Compound Concentration (nM):1000"}, "PKAC-alpha": {"system": "T3, PKAC-alpha", "T3 construct": "gene PRKACA", "details": "Compound Concentration (nM):1000"}, "PKAC-beta": {"system": "T4, PKAC-beta", "T4 construct": "gene PRKACB", "details": "Compound Concentration (nM):1000"}, "PKMYT1": {"system": "PKMYT1", "details": "Compound Concentration (nM):1000"}, "PKN1": {"system": "PKN1", "details": "Compound Concentration (nM):1000"}, "PKN2": {"system": "PKN2", "details": "Compound Concentration (nM):1000"}, "PKNB(M.tuberculosis)": {"system": "PKNB(M.tuberculosis)", "details": "1 µM"}, "PLK1": {"system": "PLK1", "details": "Compound Concentration (nM):1000"}, "PLK2": {"system": "PLK2", "details": "Compound Concentration (nM):1000"}}}
{"smiles": "COc1cccc(-c2c[nH]c3c(N/N=C/c4ccncc4)ncnc23)c1", "note": "[GW814408X]", "values": [{"measurement": "Percent Control", "setting": "PIP5K2B", "result": 100, "unit": "%"}, {"measurement": "Percent Control", "setting": "PIP5K2C", "result": 9.1, "unit": "%"}, {"measurement": "Percent Control", "setting": "PKAC-alpha", "result": 100, "unit": "%"}, {"measurement": "Percent Control", "setting": "PKAC-beta", "result": 100, "unit": "%"}, {"measurement": "Percent Control", "setting": "PKMYT1", "result": 100, "unit": "%"}, {"measurement": "Percent Control", "setting": "PKN1", "result": 100, "unit": "%"}, {"measurement": "Percent Control", "setting": "PKN2", "result": 100, "unit": "%"}, {"measurement": "Percent Control", "setting": "PKNB(M.tuberculosis)", "result": 99, "unit": "%"}, {"measurement": "Percent Control", "setting": "PLK1", "result": 95, "unit": "%"}, {"measurement": "Percent Control", "setting": "PLK2", "result": 100, "unit": "%"}]}
{"smiles": "NS(=O)(=O)c1ccc(N/N=C2\\C(=O)Nc3ccc(C(=O)NCCc4c[nH]cn4)cc32)cc1", "note": "[GW300660X]", "values": [{"measurement": "Percent Control", "setting": "PIP5K2B", "result": 100, "unit": "%"}, {"measurement": "Percent Control", "setting": "PIP5K2C", "result": 48, "unit": "%"}, {"measurement": "Percent Control", "setting": "PKAC-alpha", "result": 100, "unit": "%"}, {"measurement": "Percent Control", "setting": "PKAC-beta", "result": 100, "unit": "%"}, {"measurement": "Percent Control", "setting": "PKMYT1", "result": 100, "unit": "%"}, {"measurement": "Percent Control", "setting": "PKN1", "result": 100, "unit": "%"}, {"measurement": "Percent Control", "setting": "PKN2", "result": 80, "unit": "%"}, {"measurement": "Percent Control", "setting": "PKNB(M.tuberculosis)", "result": 92, "unit": "%"}, {"measurement": "Percent Control", "setting": "PLK1", "result": 100, "unit": "%"}, {"measurement": "Percent Control", "setting": "PLK2", "result": 75, "unit": "%"}]}
{"smiles": "CN(C)CCNC(=O)Nc1ccc(N(C)c2ccnc(Nc3ccc(CS(C)(=O)=O)cc3)n2)cc1.Cl", "note": "[GW830900A]", "values": [{"measurement": "Percent Control", "setting": "PIP5K2B", "result": 33, "unit": "%"}, {"measurement": "Percent Control", "setting": "PIP5K2C", "result": 3.7, "unit": "%"}, {"measurement": "Percent Control", "setting": "PKAC-alpha", "result": 100, "unit": "%"}, {"measurement": "Percent Control", "setting": "PKAC-beta", "result": 100, "unit": "%"}, {"measurement": "Percent Control", "setting": "PKMYT1", "result": 100, "unit": "%"}, {"measurement": "Percent Control", "setting": "PKN1", "result": 83, "unit": "%"}, {"measurement": "Percent Control", "setting": "PKN2", "result": 64, "unit": "%"}, {"measurement": "Percent Control", "setting": "PKNB(M.tuberculosis)", "result": 94, "unit": "%"}, {"measurement": "Percent Control", "setting": "PLK1", "result": 86, "unit": "%"}, {"measurement": "Percent Control", "setting": "PLK2", "result": 100, "unit": "%"}]}
{"smiles": "COc1ccc2cc(-c3c(-c4ccncc4)nc(-c4ccc(S(C)(=O)=O)cc4C)n3C)ccc2c1", "note": "[SB-633825]", "values": [{"measurement": "Percent Control", "setting": "PIP5K2B", "result": 83, "unit": "%"}, {"measurement": "Percent Control", "setting": "PIP5K2C", "result": 73, "unit": "%"}, {"measurement": "Percent Control", "setting": "PKAC-alpha", "result": 96, "unit": "%"}, {"measurement": "Percent Control", "setting": "PKAC-beta", "result": 65, "unit": "%"}, {"measurement": "Percent Control", "setting": "PKMYT1", "result": 89, "unit": "%"}, {"measurement": "Percent Control", "setting": "PKN1", "result": 86, "unit": "%"}, {"measurement": "Percent Control", "setting": "PKN2", "result": 100, "unit": "%"}, {"measurement": "Percent Control", "setting": "PKNB(M.tuberculosis)", "result": 83, "unit": "%"}, {"measurement": "Percent Control", "setting": "PLK1", "result": 63, "unit": "%"}, {"measurement": "Percent Control", "setting": "PLK2", "result": 89, "unit": "%"}]}
{"smiles": "Cl.O=C(Nc1ccc(Oc2ccc3[nH]c(NC(=O)c4ccco4)nc3c2)cc1)Nc1cc(C(F)(F)F)ccc1F", "note": "[GW683134A]", "values": [{"measurement": "Percent Control", "setting": "PIP5K2B", "result": 100, "unit": "%"}, {"measurement": "Percent Control", "setting": "PIP5K2C", "result": 76, "unit": "%"}, {"measurement": "Percent Control", "setting": "PKAC-alpha", "result": 100, "unit": "%"}, {"measurement": "Percent Control", "setting": "PKAC-beta", "result": 100, "unit": "%"}, {"measurement": "Percent Control", "setting": "PKMYT1", "result": 100, "unit": "%"}, {"measurement": "Percent Control", "setting": "PKN1", "result": 100, "unit": "%"}, {"measurement": "Percent Control", "setting": "PKN2", "result": 79, "unit": "%"}, {"measurement": "Percent Control", "setting": "PKNB(M.tuberculosis)", "result": 99, "unit": "%"}, {"measurement": "Percent Control", "setting": "PLK1", "result": 100, "unit": "%"}, {"measurement": "Percent Control", "setting": "PLK2", "result": 88, "unit": "%"}]}
{"smiles": "Cl.O=S1CCN(Cc2ccc(-c3ccc4ncnc(Nc5ccc(OCc6ccccc6)c(F)c5)c4c3)o2)CC1", "note": "[GW576924A]", "values": [{"measurement": "Percent Control", "setting": "PIP5K2B", "result": 100, "unit": "%"}, {"measurement": "Percent Control", "setting": "PIP5K2C", "result": 63, "unit": "%"}, {"measurement": "Percent Control", "setting": "PKAC-alpha", "result": 100, "unit": "%"}, {"measurement": "Percent Control", "setting": "PKAC-beta", "result": 100, "unit": "%"}, {"measurement": "Percent Control", "setting": "PKMYT1", "result": 100, "unit": "%"}, {"measurement": "Percent Control", "setting": "PKN1", "result": 100, "unit": "%"}, {"measurement": "Percent Control", "setting": "PKN2", "result": 100, "unit": "%"}, {"measurement": "Percent Control", "setting": "PKNB(M.tuberculosis)", "result": 100, "unit": "%"}, {"measurement": "Percent Control", "setting": "PLK1", "result": 100, "unit": "%"}, {"measurement": "Percent Control", "setting": "PLK2", "result": 100, "unit": "%"}]}
{"smiles": "C[C@@H](Oc1cc(-n2cnc3ccc(OC4CCN(C)CC4)cc32)sc1C(N)=O)c1ccccc1Cl", "note": "[GSK579289A]", "values": [{"measurement": "Percent Control", "setting": "PIP5K2B", "result": 52, "unit": "%"}, {"measurement": "Percent Control", "setting": "PIP5K2C", "result": 75, "unit": "%"}, {"measurement": "Percent Control", "setting": "PKAC-alpha", "result": 100, "unit": "%"}, {"measurement": "Percent Control", "setting": "PKAC-beta", "result": 100, "unit": "%"}, {"measurement": "Percent Control", "setting": "PKMYT1", "result": 81, "unit": "%"}, {"measurement": "Percent Control", "setting": "PKN1", "result": 72, "unit": "%"}, {"measurement": "Percent Control", "setting": "PKN2", "result": 57, "unit": "%"}, {"measurement": "Percent Control", "setting": "PKNB(M.tuberculosis)", "result": 35, "unit": "%"}, {"measurement": "Percent Control", "setting": "PLK2", "result": 13, "unit": "%"}]}
{"smiles": "CCS(=O)(=O)c1ccc(OC)c(Nc2ncc(-c3cccc(F)c3)o2)c1", "note": "[GW621970X]", "values": [{"measurement": "Percent Control", "setting": "PIP5K2B", "result": 99, "unit": "%"}, {"measurement": "Percent Control", "setting": "PIP5K2C", "result": 3.8, "unit": "%"}, {"measurement": "Percent Control", "setting": "PKAC-alpha", "result": 100, "unit": "%"}, {"measurement": "Percent Control", "setting": "PKAC-beta", "result": 100, "unit": "%"}, {"measurement": "Percent Control", "setting": "PKMYT1", "result": 100, "unit": "%"}, {"measurement": "Percent Control", "setting": "PKN1", "result": 100, "unit": "%"}, {"measurement": "Percent Control", "setting": "PKN2", "result": 68, "unit": "%"}, {"measurement": "Percent Control", "setting": "PKNB(M.tuberculosis)", "result": 100, "unit": "%"}, {"measurement": "Percent Control", "setting": "PLK1", "result": 96, "unit": "%"}, {"measurement": "Percent Control", "setting": "PLK2", "result": 93, "unit": "%"}]}
{"smiles": "CN1CCN(C(=O)c2ccc(NC(=O)Nc3ccc(N(C)c4ccnc(Nc5ccc(CS(C)(=O)=O)cc5)n4)cc3)cc2)CC1.Cl", "note": "[GW830263A]", "values": [{"measurement": "Percent Control", "setting": "PIP5K2B", "result": 17, "unit": "%"}, {"measurement": "Percent Control", "setting": "PIP5K2C", "result": 0.9, "unit": "%"}, {"measurement": "Percent Control", "setting": "PKAC-alpha", "result": 100, "unit": "%"}, {"measurement": "Percent Control", "setting": "PKAC-beta", "result": 100, "unit": "%"}, {"measurement": "Percent Control", "setting": "PKMYT1", "result": 96, "unit": "%"}, {"measurement": "Percent Control", "setting": "PKN1", "result": 70, "unit": "%"}, {"measurement": "Percent Control", "setting": "PKN2", "result": 100, "unit": "%"}, {"measurement": "Percent Control", "setting": "PKNB(M.tuberculosis)", "result": 87, "unit": "%"}, {"measurement": "Percent Control", "setting": "PLK1", "result": 100, "unit": "%"}, {"measurement": "Percent Control", "setting": "PLK2", "result": 100, "unit": "%"}]}
{"smiles": "COc1ccc2c(-c3ccnc(Nc4cccc(OC(F)(F)F)c4)n3)cnn2n1", "note": "[GW810372X]", "values": [{"measurement": "Percent Control", "setting": "PIP5K2B", "result": 100, "unit": "%"}, {"measurement": "Percent Control", "setting": "PIP5K2C", "result": 32, "unit": "%"}, {"measurement": "Percent Control", "setting": "PKAC-alpha", "result": 100, "unit": "%"}, {"measurement": "Percent Control", "setting": "PKAC-beta", "result": 100, "unit": "%"}, {"measurement": "Percent Control", "setting": "PKMYT1", "result": 100, "unit": "%"}, {"measurement": "Percent Control", "setting": "PKN1", "result": 100, "unit": "%"}, {"measurement": "Percent Control", "setting": "PKN2", "result": 76, "unit": "%"}, {"measurement": "Percent Control", "setting": "PKNB(M.tuberculosis)", "result": 82, "unit": "%"}, {"measurement": "Percent Control", "setting": "PLK1", "result": 91, "unit": "%"}, {"measurement": "Percent Control", "setting": "PLK2", "result": 100, "unit": "%"}]}
